Results from publication PMC7819943, “Rice protein-binding microarrays: a tool to detect cis-acting elements near promoter regions in rice”.
The full ranking holds about 68,000 sequences; the median of “fluorescence intensity (a.u.)” is about 9,100, and the highest 2% start at about 16,000. The list comes from a sample in which the highest values are over-represented; it also holds similar and randomly drawn sequences.

Biological target: OsWRKY34 (Oryza sativa, UniProt Q0JBA9 1-250)
Assay: protein-binding microarray (RPBM); PBS, 2% BSA, 51.3 ng/ul salmon testes DNA, 50 uM zinc acetate, 200 nM TF, 25 C, 1 h; high values mean tight binding
Details: protein: recombinant; tags: N-terminal polyhistidine and DsRed monomer fusion (pET32a); label: CyDye5-dUTP incorporated in the synthesized complementary strand; 3' TTTTT single-stranded linker to array surface; dsDNA, one strand shown
Summary of the method: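 A custom Agilent array was converted to double-stranded form by primer extension with Cy5-dUTP and blocked with 2% BSA. Protein at 200 nM in PBS with 2% BSA, salmon testes DNA and 50 µM zinc acetate was applied for 1 h at 25 °C, followed by washing. The proteins were polyhistidine–DsRed N-terminal fusions of transcription factors, expressed in E. coli BL21-CodonPlus and Ni–NTA-purified. The binding signal is per-feature fluorescence intensity (arbitrary units) from an Axon 4000B scanner.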

Chain of OsWRKY34 (Q0JBA9 entry or part of it): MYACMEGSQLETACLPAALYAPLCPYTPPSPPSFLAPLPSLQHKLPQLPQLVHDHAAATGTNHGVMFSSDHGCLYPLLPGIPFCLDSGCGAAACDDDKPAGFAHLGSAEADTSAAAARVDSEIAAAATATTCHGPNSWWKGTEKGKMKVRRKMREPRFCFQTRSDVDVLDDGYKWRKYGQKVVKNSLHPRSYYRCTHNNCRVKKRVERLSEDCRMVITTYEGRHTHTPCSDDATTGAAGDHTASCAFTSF

Row | Sequence | binding signal
1 | ATCCGAGCATCTCGCCTCGCCCCGCCCCGCCCCGATCGATCGGAGTCACCTAGTGCAG | 9480 fluorescence intensity (a.u.)
2 | CTCTCCTCTCCTCGCTTCTTCGTCTCGCTTGCTCGCTCGCCGGAGTCACCTAGTGCAG | 8550 fluorescence intensity (a.u.)
3 | CGCAGAATCACAGTTTTTCTTCATCTCCGGCAAGGGTAATCGGAGTCACCTAGTGCAG | 8960 fluorescence intensity (a.u.)
4 | CTACCAACCTGTTCATCATGGCCCGACTCCATTCATGTCACGGAGTCACCTAGTGCAG | 10300 fluorescence intensity (a.u.)
5 | GGCCTCATTCTGGGATCGTTTTATGGTGGGGTTATCGTTACGGAGTCACCTAGTGCAG | 20600 fluorescence intensity (a.u.)
6 | TACCGATGGGGCTCTTATACTCCAACTCTTGCCCTGTTTACGGAGTCACCTAGTGCAG | 9020 fluorescence intensity (a.u.)
7 | CAAACATGTGCTAAAAAGTCAACGGTGTCAACCATTTTGACGGAGTCACCTAGTGCAG | 11600 fluorescence intensity (a.u.)
8 | GCAACCTCAGGATGCTCCACGAGCTTTCTCTTAGCTACAACGGAGTCACCTAGTGCAG | 17000 fluorescence intensity (a.u.)
9 | CTATGAAGTTAAAAATACGCTCATCAGAAAGGATATATTTCGGAGTCACCTAGTGCAG | 57200 fluorescence intensity (a.u.)
10 | TCTCTGGTGGCTCCCTGGCGCTCCTCTTCACTCCATCCTCCGGAGTCACCTAGTGCAG | 9090 fluorescence intensity (a.u.)
11 | TTTTTCAATTTTTGGTTAAAATTTTTGGGGCTTTTCTTCGCGGAGTCACCTAGTGCAG | 8990 fluorescence intensity (a.u.)
12 | GGTGGTTGGGTACTTGGGTTGGGTTTGGGTTTTTAGGTTTCGGAGTCACCTAGTGCAG | 29100 fluorescence intensity (a.u.)
13 | GCCGCCGCCTCGCTCCCCATGGCGTCCGTACACTCCGGCGCGGAGTCACCTAGTGCAG | 10300 fluorescence intensity (a.u.)
14 | TCGATTGGGGATTGGGGATTGGGGATCAGGAGGGATGGGGCGGAGTCACCTAGTGCAG | 20900 fluorescence intensity (a.u.)
15 | GGTTTGGAGGCGGAGGTGGCGCTGGAGGAGGCGGCGGTCTCGGAGTCACCTAGTGCAG | 9970 fluorescence intensity (a.u.)
16 | TTGACTTTTTTAAACATGTTTAACTGTTCGTCTTATTAAACGGAGTCACCTAGTGCAG | 8820 fluorescence intensity (a.u.)
17 | ACCAAACCCACGGCCTGGCCCACTGTCAGTACTAAGATAGCGGAGTCACCTAGTGCAG | 9120 fluorescence intensity (a.u.)
18 | TGTTTCTATCTCGTATCTTCTCTTCCAAGCATGTATTTCCCGGAGTCACCTAGTGCAG | 8650 fluorescence intensity (a.u.)
19 | CACTAATTTTGCCTTTGTGCCTTTTACTATTGCGCATCACCGGAGTCACCTAGTGCAG | 10200 fluorescence intensity (a.u.)
20 | TCTATTTTATTTGGGTGGGGATAGTTTTAGTGGGAATTTGCGGAGTCACCTAGTGCAG | 24200 fluorescence intensity (a.u.)
21 | ATCAAATGGTCATTCCAACGGTTGTCCTGTGCTTTTGTAACGGAGTCACCTAGTGCAG | 8020 fluorescence intensity (a.u.)
22 | GCACCGGCGCCACCGCCCGCGCCCGCACCACCGCCCACGCCGGAGTCACCTAGTGCAG | 8870 fluorescence intensity (a.u.)
23 | ATTTAATTTCACCTACTACTACTACTATTCTTCTTATTAACGGAGTCACCTAGTGCAG | 9430 fluorescence intensity (a.u.)

Row | Sequence | binding signal
24 | AACATAAACACACATCATTTCCTGTCCCTTGCACGCTACGCGGAGTCACCTAGTGCAG | 10000 fluorescence intensity (a.u.)
25 | GCATCCGTGTCCTTTGCCGAAGCCGAAGGCCCGCTCTCTCCGGAGTCACCTAGTGCAG | 8900 fluorescence intensity (a.u.)
26 | GAACTAGTCCGCCTAATTGTTGGCTCTCTTATCTCTTCATCGGAGTCACCTAGTGCAG | 12100 fluorescence intensity (a.u.)
27 | CCCGTGCTCTTTGTAGATTTACTACCTTTGGACTTGACCTCGGAGTCACCTAGTGCAG | 11200 fluorescence intensity (a.u.)
28 | CTTAACGGCCCATTTATCTTGTCTCTCTGGCCCACCTGCACGGAGTCACCTAGTGCAG | 12300 fluorescence intensity (a.u.)
29 | GAGGACTGGGGAGGGCGGGGAGAGGGGAGGGCGTCGCGTGCGGAGTCACCTAGTGCAG | 24500 fluorescence intensity (a.u.)
30 | ACACACACTTTACAGGTTTACAGCCCAACTTATCCGTGCACGGAGTCACCTAGTGCAG | 9890 fluorescence intensity (a.u.)
31 | TACACCGTCCCAACCGGCTTTGTTTGACTTGTCCGACCAGCGGAGTCACCTAGTGCAG | 8330 fluorescence intensity (a.u.)
32 | GCCATCCTCCGCGACGCACATCGTCCGTCCCACCACGATGCGGAGTCACCTAGTGCAG | 10400 fluorescence intensity (a.u.)
33 | ACTCATGGATGCAGGTCCACCTACATACGTACTACCACAACGGAGTCACCTAGTGCAG | 8570 fluorescence intensity (a.u.)
34 | TGATTTGCGCGAGGGTTTGGTTTGGTTTGGTTTGAGTCGACGGAGTCACCTAGTGCAG | 19200 fluorescence intensity (a.u.)
35 | ACATTAACTAAATGGTGGAGGGCAGGGGTTCGTCTTTCTTCGGAGTCACCTAGTGCAG | 13600 fluorescence intensity (a.u.)
36 | TCGAAATGTTTGACACCGTTGACTTTTTAGCATATGTTTGCGGAGTCACCTAGTGCAG | 33700 fluorescence intensity (a.u.)
37 | TATTTTCGTCCGGTTTTTTCCACTCACCAGTCACCACCCCCGGAGTCACCTAGTGCAG | 8490 fluorescence intensity (a.u.)
38 | TTGGATTGGGCTGCGGACCTGCGGTGGAGGGATTCAGGGTCGGAGTCACCTAGTGCAG | 8240 fluorescence intensity (a.u.)
39 | TTGTGGATTTTTTTTTTTTGAGAGGGATGGGTGTTTGATTCGGAGTCACCTAGTGCAG | 10900 fluorescence intensity (a.u.)
40 | GCTGTGTGTACATATTACTAGTACTACTTAATACGTGCTTCGGAGTCACCTAGTGCAG | 11200 fluorescence intensity (a.u.)
41 | CAGACACATACCTTTCATGCTTCAACTTTTGTATGTTTGTCGGAGTCACCTAGTGCAG | 8170 fluorescence intensity (a.u.)
42 | GGGAGCGGGTGGGAGTGGCCGGCGCGGAGGACGACGGCGGCGGAGTCACCTAGTGCAG | 8280 fluorescence intensity (a.u.)
43 | ATACCGCCTATTTGCCACTCGTTTTTCTTCTCTTGGGCCGCGGAGTCACCTAGTGCAG | 18700 fluorescence intensity (a.u.)
44 | AACTTTACTTTTTCTCATAGTGTTGATTAGATATATGTTTCGGAGTCACCTAGTGCAG | 10600 fluorescence intensity (a.u.)
45 | ACCGGCTCTCTAATCCTTAAATTCTGGCTTTGCTGCTAGTCGGAGTCACCTAGTGCAG | 9240 fluorescence intensity (a.u.)
